This passage reports AC50 and outcome results from PubChem BioAssay (EPA / NIEHS).

Values joined by “and” are separate entries in the source; they are usually repeats but may differ in a detail not shown here. Equal entries are not always repeated. Records with an inconclusive call do not appear. Some compounds were tested as several samples or in several runs, with calls that do not always agree. Active and inactive are the calls of the source. The calls were made as follows: active = hit-call score of the fitted dose curve at least 0.9, where 1 is the maximum; inconclusive = response in the unintended direction; inactive = score below 0.9.

The term AC50 denotes the concentration giving half of the maximal activity seen.

A short description of this test: CCTE_Shafer_MEA_dev_LDH: CCTE's Lactate Dehydrogenase Assay for Cytotoxicity in the Neural Network Formation Assay, Shafer Lab (AID 2284068).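 Also: exposure for twelve days from plating with re-dosing on DIV 5 and 9.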 As to the method:
CCTE_Shafer_MEA_dev assay is conducted using Axion Biosystems 48 well microelectrode array (MEA) plates and Maestro recording system. Each well of the MEA plate contains a grid of 16 microelectrodes embedded in the culture surface. Electrically active cells, such as neurons, can be cultured over the electrodes, and electrical activity in these cells can be recorded extracellularly. The spontaneous firing of neurons is captured from each electrode on a microsecond timescale providing both temporally and spatially precise data. […] The CCTE_Shafer_MEA_dev assay uses primary cultures of rat cortical neurons. Recordings are made on days post-plating 5, 7, 9 and 12. As these cultures mature over time, neural networks develop functional activity and form cohesive networks in which electrical activity can be highly coordinated. CCTE_Shafer_MEA_dev_LDH is 1 of 19 assay components of the CCTE_Shafer_MEA_dev assay. It measures the lactate dehydrogenase enzyme activity using spectrophotometry.Data from the assay component CCTE_Shafer_MEA_dev_LDH was analyzed into 1 assay endpoint. This assay endpoint, CCTE_Shafer_MEA_dev_LDH, was analyzed in the positive analysis fitting direction relative to DMSO as the negative control and baseline of activity. Using a type of viability reporter, loss-of-signal activity can be used to understand cell viability.
On the day prior to culture, each well was coated thoroughly with 150 uL of 0.05% polyethyleneimine (PEI, Sigma Cat P3143) in 50 mM HEPES (Sigma Cat H7523) at a pH of 8. The plate was incubated at 37C for one hour. PEI was rinsed out with 500 uL of sterile water three times. Plates were stored at 4C until the day of culture. This culture was plated at a seeding density of 1.5 x 10^5 cells/well on a 48-well MEA plate, prepared as described above. Cells were administered via a 25 uL media/laminin ([…]; Sigma Cat L2020-1MG) drop directly onto the microelectrode array, as adding the cells with the laminin results in better attachment than pre-coating with laminin. After 2 hours, an additional 475 uL of cortical media was added and the cells returned to the incubator. Exposure starts at day 0 of plating and is continued over twelve days of network development until the experiment is terminated. Cells are fed with fresh medium on DIV 5 and 9, following the recordings on those days. The entire volume of media in the well is exchanged and any vehicle or compound treatment is renewed. Complete details are found in OP-NHEERL/ISTD/SBB/TJS/2015-03-r0 (available on request, email shafer.tim@epa.gov). Measurement of the electrical activity is non-invasive, and recordings can be made from the same plate over multiple different days of the culture. In cortical neurons, this allows for the measurement of extracellular action potentials over the period during which networks form in the MEA plate.
In the case of `CO/N=C(/C1=NOCCO1)c1ccccc1Oc1ncnc(Oc2ccccc2Cl)c1F`, the concentration at half-maximal activity (AC50) is 643 nM (active) and 858 nM (active).
As for `COP(=O)(OC)O/C(C)=C/C(=O)N(C)C`, the molecule was called inactive.
Take `CC1(C)C(C=C(Cl)Cl)C1C(=O)OC(C#N)c1cccc(Oc2ccccc2)c1` (stereo not given): the molecule was called inactive.
For the molecule `CS(=O)(=O)c1ccc(C(=O)C2C(=O)CCCC2=O)c([N+](=O)[O-])c1`, the outcome was inactive.
`O=C(Nc1ccccc1-c1ccc(Cl)cc1)c1cccnc1Cl`: the outcome was inactive and the AC50 is 50 µM (active).
Take `CC(C)(C)C(=O)C(Oc1ccc(Cl)cc1)n1cncn1` (stereo not given): the AC50 was 37.5 µM (active).
As to `CCOP(=O)(OCC)Oc1nc(Cl)c(Cl)cc1Cl`, the call was inactive; the AC50 was 610 nM (active) and 413 nM (active).
Take `CCCN(CC)CC1COC2(CCC(C(C)(C)C)CC2)O1` (stereo not given): the AC50 is 0.168 µM (active).
With `COP(=S)(OC)Oc1ccc([N+](=O)[O-])c(C)c1`, the result was inactive.
`C=C(C)CN(CC)c1c([N+](=O)[O-])cc(C(F)(F)F)cc1[N+](=O)[O-]`: the AC50 is 14.5 µM (active).
As to `O=C1C2CC=CCC2C(=O)N1SC(Cl)(Cl)Cl` (stereo not given), the half-maximal activity concentration (AC50) was 15.9 µM (active) and 13.8 µM (active).
As for `CCNC(=O)NC(=O)C(C#N)=NOC`, the outcome was inactive.
Regarding `CCN(CC)c1nc(C)cc(OP(=S)(OC)OC)n1`, the AC50 is 29.2 µM (active).
For the molecule `COP(=S)(OC)SCn1nnc2ccccc2c1=O`, the half-maximal activity concentration (AC50) is 22.7 µM (active).
As to `CCSC(=O)N1CCCCCC1`, the outcome was inactive.
`CCOC(=O)C(C)OC(=O)c1cc(Oc2ccc(C(F)(F)F)cc2Cl)ccc1[N+](=O)[O-]` (stereo not given): the molecule was classed as inactive.
For the molecule `Cc1c(COC(=O)[C@@H]2[C@H](/C=C(\Cl)C(F)(F)F)C2(C)C)cccc1-c1ccccc1`, the AC50 was 17.5 µM (active) and 11.2 µM (active).
Take `CC1(C)C(C(=O)OC(C#N)c2cccc(Oc3ccccc3)c2)C1(C)C` (stereo not given): the concentration at half-maximal activity (AC50) is 17.8 µM (active).
In the case of `N#CN=C1SCCN1Cc1ccc(Cl)nc1`, the result was inactive.
Consider `CN/C(=N\[N+](=O)[O-])NCc1cnc(Cl)s1`, for which the call was inactive.
Regarding `CNC(=O)Oc1cccc2ccccc12`, the AC50 was 15 µM (active) and 25.1 µM (active).
For the molecule `COC(=O)N(C(=O)N1CO[C@@]2(C(=O)OC)Cc3cc(Cl)ccc3C2=N1)c1ccc(OC(F)(F)F)cc1`, the AC50 is 7.61 µM (active).
As to `CC(C)=CC1C(C(=O)OCc2coc(Cc3ccccc3)c2)C1(C)C` (stereo not given), the AC50 was 14.1 µM (active).
